Source: PubChem (National Center for Advancing Translational Sciences (NCATS))
SNCA expr inh = SNCA gene expression inhibition. HEK-293 SNCA-luciferase knock-in, luminescence, 24 h. Potency, µM (top dose mostly 57.2 µM), without a hit: top-dose activity change, negative = inhibition, usual class: inhibitors. 0.17% of 140,000 active. AID 1671194;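 also: potency is read from the fitted curve at half-maximal effect; plate controls were DMSO cells for no effect and cell-free wells for full effect; nearly all actives have a fitted effect of over 45% in size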
IP6K1 inhibitor = inhibitors of human IP6K1. Q92551. 0.81% of 140,000 active. IP6K1 kinase, ADP-Glo luminescence, 2 h; stronger effect = lower value. activity change, % (series mostly up to about 58 µM); in the data active = activity change below about -25%; also: % is scaled to controls: 0 for no effect and ±100 for the full control effect
Target sequence (Q92551 whole entry, looked up): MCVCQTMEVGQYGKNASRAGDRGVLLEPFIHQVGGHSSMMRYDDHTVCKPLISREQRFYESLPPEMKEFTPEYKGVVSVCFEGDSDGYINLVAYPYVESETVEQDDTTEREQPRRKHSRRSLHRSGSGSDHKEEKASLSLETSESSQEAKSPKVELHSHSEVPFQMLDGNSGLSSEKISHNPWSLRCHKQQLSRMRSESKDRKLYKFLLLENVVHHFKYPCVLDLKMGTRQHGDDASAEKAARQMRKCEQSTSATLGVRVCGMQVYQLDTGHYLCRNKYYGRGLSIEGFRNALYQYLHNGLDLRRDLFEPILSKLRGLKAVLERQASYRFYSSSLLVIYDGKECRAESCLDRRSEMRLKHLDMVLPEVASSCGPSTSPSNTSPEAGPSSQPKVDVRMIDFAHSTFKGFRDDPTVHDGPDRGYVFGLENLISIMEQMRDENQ
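ADP-Glo luminescence measures ADP made by human IP6K1 during a 2 h RT reaction with ATP/IP6 (mix at 1.3 mM/130 uM); top library doses 57.5 and 19.1 uM final.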
SNCA viab count = counter-screen for SNCA expression inhibitors: cell viability. HEK-293-SNCA-luc viability, GF-AFC fluorescence, 24 h. Potency, µM (doses to about 57.1 µM), without a hit: at the highest dose activity change, negative = cytotoxicity, most hits filed as cytotoxic. 0.12% of 150,000 active. AID 1671193;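 also: potency is read from the fitted curve at half-maximal effect; 0% = DMSO-treated cells and -100% = medium-only wells without cells; nearly all actives have a fitted effect of over 30% in size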
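HEK-293-SNCA-luc cells (1500/well) plated 24 h, then exposed 24 h to a dilution series; GF-AFC added 30 min at 37C, fluorescence 405/540 nm; normalised to medium-only and DMSO wells, Hill fit.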
KDM5B inh = KDM5B demethylase inhibition; 2.6% of 220,000 active; AID 1347165; Potency, µM (highest dose often 57.7 µM), usual class: inhibitors; KDM5B demethylase, FDH-coupled NADH fluorescence (FDH is formaldehyde dehydrogenase); Q9UGL1; also: potency is read from the fitted curve at half-maximal effect; 0% is about no effect; nearly all actives have a fitted effect of over 70% in size
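Here, H3K4me3 peptide (12.5 µM in substrate mix) is demethylated by KDM5BΔAP, 200 nM final, after 10 min compound exposure. Formaldehyde product is coupled through FDH (0.25 U/mL in mix) to NADH fluorescence; 30-min ΔRFU feeds dose-response curves.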
Active calls of the source: *; i = inactive; ? = inconclusive; . = no result shown; [ ] = remark or other dose. The list is not random: actives were taken first. Their share in the collection is about 2.8%. Unless noted, calls follow the shape of the dose curve; as a rule, active = well fitted curve in the direction sought with a large enough effect; inconclusive = small, poorly fitted or top-dose-only effect, or another doubt; inactive = no such curve, though single readings can be large; an effect the other way counts as inactive or inconclusive.

SMILES	SNCA expr inh	IP6K1 inhibitor	SNCA viab count	KDM5B inh
COCCNc1ncc(-c2cccc(OC)c2)c2c1OCC2	134%[87.6 µM]	8	7%[87.6 µM]	35µM*
CCCn1cnc2c1CN(S(=O)(=O)c1cccc(C(F)(F)F)c1)[C@H](C(=O)OC)C2	-15%[87.6 µM]	3	-1%[87.6 µM]	32µM*
O=C1Nc2ccc(-c3ccccc3F)cc2C(=O)N2CCN(C(=O)c3ccccc3)C[C@H]12	?	0	2%[87.6 µM]	40µM*
CCc1ccc(CNC(=O)C2CCN(c3cc(C(F)(F)F)ncn3)CC2)cc1	-8%	9	6%	28µM*
CC(C)(C)COC(=O)N1CC(=O)N(C2Cc3ccccc3C2)CC(O)C1 (centres undefined)	.	11	.	.
CC(=O)N1CCCC(C(=O)NCCc2csc(-c3ccncc3)n2)C1 (centres undefined)	-2%	4	-11%	22µM*
CC(=O)N1Cc2ccccc2CC2(CCCCN2CC2CCCC2)C1 (centres undefined)	-9%	-3	-19%	50µM*
O=C(NCCc1ccccc1)Nc1ccc2nc(NS(=O)(=O)c3ccccc3)sc2c1	.	.	.	i
O=c1ncn(Cc2ccccc2)c2ccc(NCCOc3ccccc3)nc12	-11%[87.6 µM]	-3	2%[87.6 µM]	35µM*
COCCNC(=O)c1cc(C2CC2)nc2c1c(C1CCCNC1)nn2C (centres undefined)	?	4	2%	89µM*
O=C(c1ccc2c(c1)C1(CCN(CC3CC3)C1)CN2Cc1ccccc1)N1CCOCC1 (centres undefined)	1%[87.6 µM]	16	0%[87.6 µM]	?
O=C(O)CCC(=O)N[C@H]1CO[C@H]2[C@@H]1OC[C@@H]2Nc1nccc(-c2cccc(F)c2)n1	11%[87.6 µM]	-3	1%[87.6 µM]	32µM*
COc1ccc(F)cc1-c1ccc(CN2CCC(NC(=O)C3CCCC3)C2)cc1 (centres undefined)	.	7	.	.
O=C(c1cn2cc(-c3ccccc3)sc2n1)N1CCOCC1	-89%[87.6 µM]	-18	1%[87.6 µM]	.
Oc1cccc(-c2cc(C3=CCOCC3)c3cncn3c2)c1	-15%[87.6 µM]	-6	3%[87.6 µM]	?
O=c1cc(N2CCOCC2)oc2c(-c3cncnc3)nccc12	21%[87.6 µM]	-12	5%[87.6 µM]	25µM*
NC1CCCCN(C(=O)CCc2nc3ccccc3[nH]c2=O)C1 (centres undefined)	15%	-6	0%	?
Cc1ccc(Cn2cc(-c3ccncc3)cc2C(=O)N(C)Cc2ccccc2)cc1	-26%	-6	?	22µM*
COc1ccc(NC(=O)c2cnc[nH]2)cc1	14µM*	-3	-12%	i
Cc1ccccc1C(=O)N1CCC(N2C(=O)c3c(c(C)nn3-c3ccccc3)C2C(C)C)C1 (centres undefined)	.	-2	.	.
COc1cccc2sc(NC(=O)c3ccc4c(c3)OCCN(C3CCC3)C4)nc12	?	9	?	35µM*
CC(C)NC(=O)N1CCN(C(=O)NC2CCCCC2)[C@@H](C(=O)N[C@H](Cc2c[nH]c3ccccc23)C(N)=O)C1	-15%	1	-10%	i
COc1ccc(/C=C/c2ccc3c(c2)C(=O)N2CC[C@H](NC(=O)COCC(=O)O)[C@H]2C(=O)N3)cc1	-20%	-5	-2%	22µM*
CNC(=O)c1cc(C2CC2)nc2onc(C3CCCN(C(=O)c4ccccc4)C3)c12 (centres undefined)	.	1	.	.
CCN1CCC(NC(=O)NCCc2cccc3cccnc23)CC1	.	.	.	i
SMILES	SNCA expr inh	IP6K1 inhibitor	SNCA viab count	KDM5B inh
Cc1cccc(CN2CCCC(O)(CNCc3ncccc3C)C2=O)c1 (centres undefined)	-18%	0	-18%	28µM*
CC(C)C(=O)N[C@H]1[C@H](O)[C@H](O)C[C@@H]1c1ccc(N2CCOCC2)nc1	47%[87.6 µM]	0	0%[87.6 µM]	40µM*
CCCCCC(=O)N1CC(=O)N(C2Cc3ccccc3C2)CC(O)C1 (centres undefined)	.	3	.	.
O=C(Cn1nc2c(cc1=O)CCCCC2)NC1CCCc2c1[nH]c1ccccc21 (centres undefined)	-26%	-7	-14%	28µM*
Cc1ccnc(NCCNC(=O)C2CCC(=O)N(CC3CCCCC3)C2)c1 (centres undefined)	4%	-10	2%	28µM*
O=C1Nc2ccccc2CN(CC2CC2)C12CCNC2 (centres undefined)	7%[87.6 µM]	10	-14%[87.6 µM]	i
COCCOc1ccc(C(=O)N[C@@H]2CN(C(=O)Nc3ccccc3C(=O)OC)CCC[C@H]2O)cc1	5%	-10	-5%	i
CC(C)c1noc([C@@H]2C[C@@H](O)CN2Cc2ccc(N(C)C)cc2)n1	-2%[87.6 µM]	-6	5%[87.6 µM]	i
COc1ccc(-c2ccc3ncc(Nc4cnccn4)n3n2)cc1OC	17%[87.6 µM]	-8	-8%[87.6 µM]	?
CN(CCCc1ccccc1)CC(=O)NC(C)(C#N)C1CC1 (centres undefined)	.	.	.	i
COc1cccc(CNC(=O)CCNc2cnc3cnccn23)c1	1%	11	?	20µM*
O=C(NCc1ccc(Cl)cc1)c1cccn2cncc12	-7%[87.6 µM]	-2	?	?
CCOC(=O)[C@H]1C[C@]2(CCCCN(CCO)C2=O)N(C(=O)OCC(C)C)[C@H]1c1ccco1	.	4	.	.
CN1CCN(c2ccc3ncn(-c4cccnc4)c(=O)c3n2)CC1	33%[87.6 µM]	23	-9%[87.6 µM]	35µM*
CN(C)C(=O)c1ccc2c(c1)NC(C)(COc1ccc3[nH]ccc3c1)CO2 (centres undefined)	-16%[87.6 µM]	-8	1%[87.6 µM]	i
CC1(C(=O)Nc2ccc(F)cc2)CN(Cc2ccccc2)Cc2ccc(N3CCOCC3)nc21 (centres undefined)	?	-6	-16%	32µM*
O=C1COc2ccc(-c3cc(F)cc(F)c3)nc2CN1Cc1ccccc1	-13%[87.6 µM]	-6	1%[87.6 µM]	32µM*
CCCN1CCCC2(CCN(c3cc(C)c4cccc(OC)c4n3)C2)C1=O (centres undefined)	-27%	-10	-1%	28µM*
COc1ccc(-c2ccc3nnc(CNC(=O)c4ccc(OC)cc4C)n3n2)cc1	-13%	13	-6%	28µM*
CS(=O)(=O)N1CCC(Cc2ccc(C(=O)NCc3ccc(F)cc3)cc2)CC1	-7%	22	-8%	.
Cc1ccc2nc(C3CCCN(Cc4cccc(-c5cccnc5)c4)C3)[nH]c(=O)c2c1 (centres undefined)	-16%	12	-2%	i
CCN(CC)c1cc(CCC(=O)NCc2cc(OC)ccc2OC)ccn1	-2%	0	1%	14µM*
Fc1cccc(CN2CCCC3(CCN(c4cnccn4)C3)C2)c1F (centres undefined)	11%	-3	-11%	28µM*
O=C(Nc1ccc(Cl)cc1Cl)C1C2CC/C=C\CC/C=C/CCC21 (centres undefined)	.	.	.	i
COc1ccc(CC2CN(C(=O)c3ccnc(N)c3)CCO2)cc1 (centres undefined)	2%	6	4%	25µM*
O=C1CC2(CCN(Cc3ccccc3)CC2)Oc2ccccc21	30%[87.6 µM]	8	6%[87.6 µM]	35µM*
C=CCOc1c(OC)ccc2c1CN(C(C)C)C(=O)CCN2CC(O)COCc1ccco1 (centres undefined)	.	2	.	.
